# Source: the supplement of paper PMC8728848
# Shown is part of a subset that was picked to be rich in the strongest signals.
# Assays:
# Test in all cases: glycan array binding signal (z-score within array); higher = stronger binding
# Details in all cases: glycan notation: IUPAC condensed, linker removed; mutation: D229G
# [1] = molecular target: Gal(b1-4)GlcNAc(b1-3)Gal(b1-4)[Fuc(a1-3)]GlcNAc(b1-3)Gal(b1-4)[Fuc(a1-3)]GlcNAc
# How it was run: (§1)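 Negative Z-scores can be read as non-binding. The Z-score is calculated within each array and then averaged across arrays of one protein sequence at different concentrations or buffers and across linkers. Arrays, 3228 in all, were curated from the Consortium for Functional Glycomics database and kept only where the protein sequence was available.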
# [2] = molecular target: Gal(b1-4)GlcNAc(b1-3)[Gal(b1-4)GlcNAc(b1-6)]Gal(b1-4)GlcNAc
# How it was run: as §1
# Gal3S(b1-3)GalNAc = molecular target: Gal3S(b1-3)GalNAc
# How it was run: as §1
# [3] = molecular target: Gal3S(b1-4)[Fuc(a1-3)]Glc6S
# How it was run: as §1
# Gal3S6S(b1-4)GlcNAc = molecular target: Gal3S6S(b1-4)GlcNAc
# How it was run: as §1
# Gal4S6S(b1-4)GlcNAc = molecular target: Gal4S6S(b1-4)GlcNAc
# How it was run: as §1
# Gal6S(b1-4)GlcNAc6S = molecular target: Gal6S(b1-4)GlcNAc6S
# How it was run: as §1
# GalNAc(a1-3)GalNAc = molecular target: GalNAc(a1-3)GalNAc
# How it was run: as §1
# GalNAc(b1-4)Gal(b1-4)Glc = molecular target: GalNAc(b1-4)Gal(b1-4)Glc
# How it was run: as §1
# [4] = molecular target: GalNAc(b1-4)GlcNAc(b1-2)Man(a1-3)[GalNAc(b1-4)GlcNAc(b1-2)Man(a1-6)]Man(b1-4)GlcNAc(b1-4)GlcNAc
# How it was run: as §1
# GalNAc(b1-6)GalNAc = molecular target: GalNAc(b1-6)GalNAc
# How it was run: as §1
# [5] = molecular target: GlcNAc(a1-3)Gal(b1-4)GlcNAc
# How it was run: as §1
# [6] = molecular target: GlcNAc(a1-4)Gal(b1-4)GlcNAc(b1-3)Gal(b1-4)GlcNAc
# How it was run: as §1
# [7] = molecular target: GlcNAc(a1-4)Gal(b1-4)GlcNAc(b1-3)Gal(b1-4)GlcNAc(b1-3)Gal(b1-4)GlcNAc
# How it was run: as §1
# [8] = molecular target: GlcNAc(b1-3)Gal(b1-4)GlcNAc(b1-3)Gal(b1-4)GlcNAc(b1-3)Gal(b1-4)GlcNAc(b1-3)Gal(b1-4)GlcNAc(b1-2)Man(a1-3)[GlcNAc(b1-3)Gal(b1-4)GlcNAc(b1-3)Gal(b1-4)GlcNAc(b1-3)Gal(b1-4)GlcNAc(b1-3)Gal(b1-4)GlcNAc(b1-2)Man(a1-6)]Man(b1-4)GlcNAc(b1-4)[Fuc(a1-6)]GlcNAc
# How it was run: as §1
# [9] = molecular target: GlcNAc(b1-3)Gal(b1-4)GlcNAc(b1-3)Gal(b1-4)GlcNAc(b1-3)Gal(b1-4)GlcNAc(b1-3)Gal(b1-4)GlcNAc(b1-2)[GlcNAc(b1-3)Gal(b1-4)GlcNAc(b1-3)Gal(b1-4)GlcNAc(b1-3)Gal(b1-4)GlcNAc(b1-3)Gal(b1-4)GlcNAc(b1-6)]Man(a1-6)[GlcNAc(b1-3)Gal(b1-4)GlcNAc(b1-3)Gal(b1-4)GlcNAc(b1-3)Gal(b1-4)GlcNAc(b1-3)Gal(b1-4)GlcNAc(b1-2)Man(a1-3)]Man(b1-4)GlcNAc(b1-4)[Fuc(a1-6)]GlcNAc
# How it was run: as §1
# GlcNAc(b1-3)Man = molecular target: GlcNAc(b1-3)Man
# How it was run: as §1
# [10] = molecular target: GlcNAc(b1-4)GlcNAc(b1-4)GlcNAc
# How it was run: as §1
# [11] = molecular target: Man(a1-3)[Man(a1-6)]Man(a1-6)[Man(a1-2)Man(a1-3)]Man(b1-4)GlcNAc(b1-4)GlcNAc
# How it was run: as §1
# [12] = molecular target: Man(a1-3)[Man(a1-6)]Man(b1-4)GlcNAc(b1-4)[Fuc(a1-6)]GlcNAc
# How it was run: as §1
# [13] = molecular target: Neu5Ac(a2-3)Gal(b1-3)GlcNAc6S
# How it was run: as §1
# [14] = molecular target: Neu5Ac(a2-3)Gal(b1-3)]Neu5Ac(a2-3)Gal(b1-4)]GlcNAc
# How it was run: as §1
# [15] = molecular target: Neu5Ac(a2-3)Gal(b1-4)GlcNAc(b1-6)[Gal(b1-3)]GalNAc
# How it was run: as §1
# Neu5Ac(a2-6)Gal = molecular target: Neu5Ac(a2-6)Gal
# How it was run: as §1
# [16] = molecular target: Neu5Ac(a2-6)Gal(b1-4)GlcNAc(b1-2)Man
# How it was run: as §1
# [17] = molecular target: Neu5Ac(a2-6)Gal(b1-4)GlcNAc(b1-3)Gal(b1-4)GlcNAc(b1-3)[Neu5Ac(a2-6)Gal(b1-4)GlcNAc(b1-3)Gal(b1-4)GlcNAc(b1-6)]GalNAc
# How it was run: as §1
# [18] = molecular target: Neu5Ac(a2-6)Gal(b1-4)GlcNAc(b1-3)Gal(b1-4)[Fuc(a1-3)]GlcNAc(b1-3)Gal(b1-4)[Fuc(a1-3)]GlcNAc
# How it was run: as §1
# [19] = molecular target: Neu5Ac(a2-6)GalNAc(b1-4)GlcNAc6S
# How it was run: as §1
# [20] = molecular target: Neu5Ac(a2-8)Neu5Ac(a2-3)Gal(b1-3)GalNAc(b1-4)[Neu5Ac(a2-3)]Gal(b1-4)Glc
# How it was run: as §1
# [21] = molecular target: Neu5Ac(a2-8)Neu5Ac(a2-3)[Gal(b1-3)GalNAc(b1-4)]Gal(b1-4)Glc
# How it was run: as §1
# [22] = molecular target: Neu5Ac(a2-8)Neu5Ac(a2-8)Neu5Ac(a2-3)[GalNAc(b1-4)]Gal(b1-4)Glc
# How it was run: as §1
# Neu5Gc(a2-6)GalNAc = molecular target: Neu5Gc(a2-6)GalNAc
# How it was run: as §1
binder,measurement,setting,value
"Epa1-NP-mutant-D229G (Candida glabrata), Q6VBJ0 (protein) MILNPALFLNKCVCIYTTLILLLLTNGGYATSSNDISLASKDPTTFPLGCSPDITTPKKGLSMELYSYDFRKKGSYPCWDAAYLDPNYPRTGYKSHRLLAKVDGVTGNINFYYHATKGCTPQLGHLPASYNYPKPLTMTNFTMLLYGYFRPKVTGFHTFTISADDLLFVNFGAGNAFDCCRRDSSADHFGNYQAYAIWGSKTAKDELTVHLDAGVYYPIRLFYNNREYGGALSFTFKTESNENTVSDFSEYFFSLDDTEEGCPGLISYDSSCASVKTSKIIGIDYHTETPNENLVPITKTIYHLGIPCTGTTTTPLCGSGFYDPLANKCVTINTSSTSSVTKTTSHTTSKEVSFHSSISSQKTLIPKSIPSPYGPIKSQSIPTEMETSSEISSSEYAFSDVISTPSHSPYTKKHSSLNSSSYTSTVIHSLTSYSISQGIFSTSLSEQNITSKSSTDKFSTATSMSNNITQSSIIISQFSTNNENYTTTSMHTSSDKISTETLNNSISTTTSILFSNSSTILKNNTTIISSDKDTHYHPVNPTIVCSTNKTEIICASITQPSISNSNNHWSSSVLKFNSTTVRSTLPSSAGSNETSINVPFSSSTESNTSTSSTSTSNSKMVRSTLPSSAGSNETSISVPFSSSTESNTSTSSTSTSNSKMVRSTLPSSAGSNETSINVPFSSSTESNTSTSSTSTSNSKTVRSTPFSSAGIIMTSLSQRNNKSASSYASSNSKCYNTADSCRKVHSTPSYLLTSSYTSEGVDYDCSLVSTKLKINDTNCVNNKHTTKSCLKTSVTTTIPTLEIKTARKSSSNTIGLHSYPTSSPNKSISSAPIIGYISSFKTIKTASPSYQTSDLTTITTITSLNNPGSTAVENTHESNDKSRKTSSNDISSKHSVIKETKDAVESSNKSHQTNTLKCSSIIIASSSHNSYESLGGTTLTLTLSKVYSPQNNDTLPFLEISEVNPSRTVLPESSKMMQYLTSTEERNKTARNTIATNIVSISTFHFEGEGNAIRMGYTQLLLMLIGIIVMNIGT",glycan array binding signal (z-score),[1],-0.579
same,glycan array binding signal (z-score),[2],0.003
same,glycan array binding signal (z-score),Gal3S(b1-3)GalNAc,-0.232
same,glycan array binding signal (z-score),[3],1.6
same,glycan array binding signal (z-score),Gal3S6S(b1-4)GlcNAc,2.68
same,glycan array binding signal (z-score),Gal4S6S(b1-4)GlcNAc,1.06
same,glycan array binding signal (z-score),Gal6S(b1-4)GlcNAc6S,10.9
same,glycan array binding signal (z-score),GalNAc(a1-3)GalNAc,0.722
same,glycan array binding signal (z-score),GalNAc(b1-4)Gal(b1-4)Glc,0.754
same,glycan array binding signal (z-score),[4],1.11
same,glycan array binding signal (z-score),GalNAc(b1-6)GalNAc,0.649
same,glycan array binding signal (z-score),[5],-0.409
same,glycan array binding signal (z-score),[6],0.024
same,glycan array binding signal (z-score),[7],-0.64
same,glycan array binding signal (z-score),[8],0.489
same,glycan array binding signal (z-score),[9],0.337
same,glycan array binding signal (z-score),GlcNAc(b1-3)Man,-0.859
same,glycan array binding signal (z-score),[10],0.36
same,glycan array binding signal (z-score),[11],0.04
same,glycan array binding signal (z-score),[12],-0.736
same,glycan array binding signal (z-score),[13],-0.064
same,glycan array binding signal (z-score),[14],0.197
same,glycan array binding signal (z-score),[15],0.933
same,glycan array binding signal (z-score),Neu5Ac(a2-6)Gal,0.425
same,glycan array binding signal (z-score),[16],0.054
same,glycan array binding signal (z-score),[17],3.67
same,glycan array binding signal (z-score),[18],1.65
same,glycan array binding signal (z-score),[19],0.733
same,glycan array binding signal (z-score),[20],-0.032
same,glycan array binding signal (z-score),[21],0.215
same,glycan array binding signal (z-score),[22],-0.436
same,glycan array binding signal (z-score),Neu5Gc(a2-6)GalNAc,-0.701
